# Data: PubChem BioAssay (NCI)
# About 83,000 compounds went through this panel and 20% of them were active in at least one assay; those are over-represented in the sample as a whole.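 Results are percent growth after 48 hours of single-concentration exposure. 100 means growth as in untreated cells, lower positive values show inhibition; negative values down to -100 show cell death.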 Values without a mark were called inactive. The source made the active and inactive calls. Rule for the calls: active = growth percent below 10; inactive = the rest.
# Key:
# Assay in all cases: NCI-60 one-dose screen, 48 h (100 = growth as untreated, 0 = no growth, -100 = all killed)
# Details in all cases: 10 µM unless noted
# NCI-H23 lung = tested on: NCI-H23 lung
# NCI-H226 lung = tested on: NCI-H226 lung
# NCI-H322M lung = tested on: NCI-H322M lung
# HOP-62 NSCLC = tested on: HOP-62 NSCLC
# NCI-H460 lung = tested on: NCI-H460 lung
# HOP-92 NSCLC = tested on: HOP-92 NSCLC
# NCI-H522 lung = tested on: NCI-H522 lung
# A549/ATCC NSCLC = tested on: A549/ATCC NSCLC
# 786-0 renal = tested on: 786-0 renal
# COLO 205 colon = tested on: COLO 205 colon
SMILES,growth (NCI-H23 lung),growth (NCI-H226 lung),growth (NCI-H322M lung),growth (HOP-62 NSCLC),growth (NCI-H460 lung),growth (HOP-92 NSCLC),growth (NCI-H522 lung),growth (A549/ATCC NSCLC),growth (786-0 renal),growth (COLO 205 colon)
CCOP(=O)(OCC)c1nc(-c2ccccc2)oc1NCc1cccnc1,102%,104%,106%,100%,107%,114%,92.8%,104%,104%,117%
CCN(CC)CCCN1C(=O)c2c(c(C)c3c(oc4cc(O)ccc43)c2C)C1=O,104%,35.4%,92.5%,94.5%,-24.6% (active),93.7%,82.6%,-74% (active),-80.6% (active),57.4%
Cc1ccc(S(=O)(=O)N2CCCC2CO)cc1 (stereo not given),84.9%,99.9%,93.6%,188%,99.9%,76.9%,90.7%,103%,100%,103%
O=C(Cn1cc(CN2C(=O)c3ccccc3S2(=O)=O)nn1)Nc1nc2ccccc2s1,103%,105%,98.2%,89.5%,105%,100%,84.2%,90.6%,101%,104%
O=C1Nc2ccccc2/C1=C\c1nc(-c2ccccc2)n2ccccc12,85%,91%,92%,92.9%,94.4%,121%,77.7%,92.7%,99.4%,110%
COc1cccc(CNc2ncnc3c2ncn3C2OC(CO)C(O)C2O)c1O (stereo not given),7.98% (active),31.6%,11.3%,1.76% (active),45.7%,-32.7% (active),8.65% (active),23.9%,7.21% (active),24.6%
COc1ccc2[nH]cc(-c3nc(-c4c[nH]c5ccncc45)cs3)c2c1,76.6%,93.3%,67.6%,27.6%,-20.7% (active),62.5%,-18.8% (active),24%,-86% (active),-62.8% (active)
Cc1cnc(C(=O)NNc2nc3sc4c(c3c(=O)n2C)C(C)CCC4)cn1 (stereo not given),5.46% (active),-1.53% (active),9.91% (active),-39.1% (active),4.18% (active),-9.03% (active),-9.87% (active),-5.22% (active),0.305% (active),0.0868% (active)
COc1cc2oc(-c3cccc(NC(=O)c4cccc(Br)c4)c3)cc(=O)c2c(OC)c1OC,57.2%,73.7%,76.4%,55.5%,34.7%,47.5%,38.6%,49.3%,59%,57.8%
CC(=O)[C@@H]1CCC=C2CC[C@]3(C)[C@@H](CC[C@@H]4[C@@]5(C)CCCNC(C)(C)[C@@H]5CC[C@]43C)[C@H]21,-58.8% (active),23.2%,-42.3% (active),-63.5% (active),-34.6% (active),-32.5% (active),-74.1% (active),-78.1% (active),-89.5% (active),-81% (active)
O=C1Nc2ccccc2[C@]12CC(c1ccccc1)=NN2,64.3%,77.7%,59.6%,59.6%,21.5%,30.8%,39.4%,44.3%,50.7%,3.6% (active)
O=C(Nc1nn(-c2ccc(Cl)cc2Cl)nc1-c1ccccc1)c1ccccc1,97.2%,98.6%,99.2%,77.3%,107%,86.9%,87.2%,94.7%,94.3%,99.3%
COc1ccc(Cc2cc(-c3ccccc3)nn(Cc3ccccc3)c2=O)cc1OC,39.4%,52%,82.4%,69.1%,33.9%,28%,37%,20%,35.8%,9.24% (active)
N=C(N)c1ccc(-c2ccc(-c3ccc(Cl)cc3)s2)nc1,62.8%,84.5%,-30.3% (active),36%,-90.2% (active),65.1%,-52.5% (active),-30.8% (active),71.3%,-71.8% (active)
CCOC(=O)/C=C1\S/C(=N\Nc2cc(=O)[nH]c3ccc(Cl)cc23)N(c2ccccc2)C1=O,90.5%,89.6%,98.6%,88%,102%,91.7%,79.7%,105%,93.8%,65%
CCN1CCN(Cc2cn(CC(=O)Nc3ccc4c(ccn4Cc4ccccc4)c3)nn2)CC1,104%,91.8%,98.8%,96%,114%,87.6%,99.9%,102%,97.8%,99.4%
CCN(CC)CCOc1ccc(C(=C(C)c2ccc(Cl)cc2)c2ccc(OCCN(CC)CC)cc2)cc1,3.75% (active),103%,-29.9% (active),-61.5% (active),-76.6% (active),6.28% (active),-67.2% (active),-68.9% (active),-97.6% (active),-68.7% (active)
CC1=Nc2cnc(Nc3ccc(OCCN4CCCCC4)cc3)nc2Nc2ccccc21,71.5%,81.3%,42%,81.4%,61.6%,32%,70.7%,77.2%,48.5%,63.7%
O=C(O)[C@@H]1c2ccccc2-c2ccccc2[C@H]1C(=O)O,91.4%,97.8%,99.2%,90.8%,109%,61.5%,91%,102%,88.8%,106%
O=C(CCc1nnc(Cn2cnc3nc[nH]c3c2=O)o1)c1nc2ncccc2[nH]1,97.4%,101%,92.3%,97.3%,105%,104%,94.3%,98.1%,93.7%,104%
N#CC1=C(N)Oc2c(sc3c(F)cccc23)C1c1ccc(F)cc1 (stereo not given),38.9%,36.5%,49.3%,35.1%,11.6%,44.5%,-3.69% (active),25.7%,19.8%,13%
CCN(CC)CCSc1nc(-c2ccccc2)c(C#N)c(=O)[nH]1,68.9%,116%,122%,55%,118%,120%,104%,113%,97.7%,94.9%
O=C(CSc1nc(-c2ccccc2)[nH]c1S(=O)(=O)c1ccccc1)NC1CC1,56.6%,85.8%,105%,21.2%,102%,89.6%,76.2%,42.1%,94.5%,-30.9% (active)
COC(=O)CNC(=O)[C@H](Cc1ccccc1)NCc1ccncc1,101%,109%,101%,97.3%,108%,103%,84.5%,85.6%,105%,109%
C[C@@H]1CCC[C@H]1CC(N)C(=O)O (stereo not given in full),97.2%,101%,106%,107%,102%,98.2%,105%,110%,104%,116%
COc1ccc(-c2csc(N(C(=O)N3CCN(c4cc5c(cc4F)c(=O)c(C(=O)O)cn5C4CC4)CC3)c3ccccc3)n2)cc1,4.28% (active),28.5%,4.9% (active),9.2% (active),3.65% (active),-18.1% (active),-21.8% (active),13.6%,19.6%,17.9%
CCN(CC)c1ccc(/C=C/C(=O)c2ccc(Nc3nc(Nc4ccccc4)nc(Nc4ccccc4)n3)cc2)cc1,62.5%,63.8%,62.4%,50.8%,24.8%,24.2%,46.8%,37.6%,61.8%,27.9%
